Bioassay records (PubChem BioAssay)
Pf growth 48h: P. falciparum growth inhibition at 48 hours (one generation); P. falciparum luciferase growth in erythrocytes, 48 h; Potency, µM (top dose mostly 28.7 µM), hits mostly inhibitors; hit rate 5.9% among 310,000; AID 504832
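Read-out is firefly luciferase luminescence from an integrated reporter in P. falciparum, so falling signal marks reduced parasite growth. Infected erythrocytes were at 2% hematocrit and 0.1% parasitemia (final) in Albumax-supplemented RPMI 1640.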
Vaccinia mCherry: vaccinia inhibition (mCherry reporter). Vaccinia virus mCherry reporter infection, fluorescence. Potency, µM (top dose mostly 36.5 µM), actives largely listed as inhibitors. hit rate 0.63% among 310,000. AID 720579; calls by dose curve; tested in A549 cells; also: nearly all actives have a fitted effect of over 35% in size
AMA1 RON2 block: AMA1-RON2 (P. falciparum) interaction inhibition. AID 720542. Potency, µM (top dose mostly 58.2 µM), most hits filed as inhibitors. AlphaScreen AMA1-biotinylated RON2 peptide binding. hit rate 0.2% among 360,000; also: nearly all actives have a fitted effect of over 45% in size
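AMA1 (3D7) with his tag at 25 nM final met compounds first, then biotinylated RON2 peptide at 25 nM; detection used donor plus acceptor beads, 10 µg/mL apiece, read by AlphaScreen after 30 min at room temperature.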
VACV Venus inh: inhibitors of vaccinia virus (Venus reporter) | Vaccinia virus Venus reporter expression, fluorescence | Potency, µM (titrated, usually from 36.5 µM), actives largely listed as inhibitors | hit rate 0.46% among 330,000; calls by dose curve; tested in A549 cells; also: nearly all actives have a fitted effect of over 30% in size
Pf growth 96h: P. falciparum growth inhibition at 96 hour, primary screen for plastid delayed-death inhibitors; P. falciparum luciferase reporter growth, 96 h; Potency, µM (top dose mostly 28.7 µM), most hits filed as inhibitors; hit rate 6.9% among 320,000
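Parasite growth measured via integrated firefly luciferase reporter in P. falciparum. Infected erythrocytes at 2% hematocrit, 0.05% parasitemia final were treated 96 hours at 37 C under 5% CO2, and luminescence was read.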
A number is an active result; n = inactive; u = inconclusive; x = no result shown; ! = a repeat was not active; [ ] = remark or other dose. Most compounds without a hit are left out; they make up all but 8.7% or so of the library. Unless noted, calls follow the shape of the dose curve; as a rule, active = well fitted curve in the direction sought with a large enough effect; inconclusive = small, poorly fitted or top-dose-only effect, or another doubt; inactive = no such curve, though single readings can be large; an effect the other way counts as inactive or inconclusive.

SMILES	Pf growth 48h	Vaccinia mCherry	AMA1 RON2 block	VACV Venus inh	Pf growth 96h
Cc1ccc(-c2nc(CN3CCCCC3CCN3CCCC3=O)c(C)o2)o1 (configuration not stated)	n	n	n	n	n
CC1=NN(c2ccccc2)C(=O)/C1=C/C=C/c1ccccc1	u	n	3.2µM	n	u
Cc1nn(C)c(C)c1-c1c(C#N)c(N)nc2c1CCCCCC2	u	n	n	n	u
CCOC(=O)/C=C1\CN(C(C)c2ccccc2)S(=O)(=O)c2ccccc21 (configuration not stated)	n	n	n	n	n
CCC(C)(C)NC(=O)C(c1ccc(O)cc1)N(CCOC)C(=O)CCC(=O)Nc1nccs1 (configuration not stated)	2.9µM	n	n	n	n
CC(NC(=O)c1ccc(Cl)c(Cl)c1)c1ccc(-c2ccccc2)cc1 (configuration not stated)	n	n	n	n	n
CC(Oc1ccccc1)C(=O)NNC(=O)c1ccccn1 (configuration not stated)	9.3µM	u	n	u	u
COc1ccc(CCC(C)N2CCC(Oc3ccc(C(=O)N4CCCC4)cc3)CC2)cc1 (configuration not stated)	11.7µM	n	n	n	u
O=C(O)c1ccccc1Nc1cccc(C(F)(F)F)c1	n	u	n	u	2.4µM!
CCCOC(=O)c1ccc(NC(=O)c2cccc(S(=O)(=O)N3CCN(C(C)=O)CC3)c2)cc1	u	n	n	n	u
CC1CC(C)CN(S(=O)(=O)c2ccc(NC(=O)CN3CCCCCC3)cc2)C1 (configuration not stated)	7.38µM	n	n	n	u
Cc1cc(C)n(-c2nc(NCCC(C)C)c3c4c(sc3n2)COC(C)(C)C4)n1	x	n	n	n	3.7µM
O=c1c(-c2ccccc2)c[nH]n1-c1cccc([N+](=O)[O-])c1	u	u	n	n	u
Cn1cc(C(=O)N2CCN(c3cccc(Cl)c3)CC2)c(=O)c2cc(S(=O)(=O)N3CCOCC3)ccc21	n	n	n	n	12µM
COc1ccc(CCNC(=O)CSc2ccsc2[N+](=O)[O-])c(OC)c1	u	x	n	x	1.7µM
COc1ccc(-c2[nH]ncc2-c2nc(C)cs2)c(O)c1	n	n	n	n	n
COC(=O)c1cc(CNC(=O)c2cccc(C)c2)cc(NC(=O)c2ccncc2)c1	x	n	x	n	x
Cc1ncc([N+](=O)[O-])n1CCOC(=O)NC(NCc1cccnc1)C(Cl)(Cl)Cl (configuration not stated)	u	x	n	x	u
COc1cc2c(cc1OC)-c1cc(Nc3ccc(F)cc3)nc(=O)n1CC2	2.1µM	n	n	n	1.2µM
Cc1onc(-c2ccccc2Cl)c1C(=O)Nc1nnc(C2CCCCC2)s1	x	n	x	n	x
CC(C)Oc1ccc(C(=O)Nc2ccc([N+](=O)[O-])cc2)cc1	n[5.75 µM]	x	n	x	n
CCOc1ccc(-c2nc(CSCC(=O)NCc3ccco3)c(C)o2)cc1	u	x	n	n	13µM
Cc1sc2ncnc(Sc3ccccc3C(=O)Nc3ccc(C#N)cc3)c2c1C	10µM	u	n	n	u
CCOC(=O)c1c(S(=O)(=O)NCC(=O)N(C)c2ccc(C)cc2)c(C)n(C)c1C	x	n	x	n	x
CCOC(=O)C1=C(C)NC2=C(C(=O)CCC2)C1c1cn(Cc2ccc(Cl)cc2Cl)nc1-c1ccccc1 (configuration not stated)	0.12µM	u	n	u	0.74µM
SMILES	Pf growth 48h	Vaccinia mCherry	AMA1 RON2 block	VACV Venus inh	Pf growth 96h
C=CCN(c1ccc(C(=O)NC(C)C)cc1)S(C)(=O)=O	n	x	n	x	x
Cc1cc(-c2c(C)[nH]n(-c3ccc(Cl)cc3)c2=O)n(-c2ccc(Cl)cc2)n1	u	x	n	x	1.04µM
COc1ccc(Cl)cc1NC(=O)CN(C)C(=O)CCSc1ccc(C)cc1	12µM	x	n	x	12µM
O=C(Nc1cc(F)ccc1F)c1ccc2c(c1)nnn2C1CCCC1	x	n	x	n	x
COc1ccc(C2C3C=CCC(c4cccc(-c5ccc(C)cc5)c4)C3C(=O)N2Cc2ccccc2)cc1Cl (configuration not stated)	12µM	n	n	n	u
COc1ccc(-c2cccc([C@H]3[C@@H]4C=CC[C@@H](C)[C@@H]4C(=O)N3Cc3ccccc3)c2)cc1	x	n	n	n	x
COc1ccc(OC)c(C(C(=O)NC2CCCCC2)N(C(=O)c2snc(C(N)=O)c2N)c2ccccc2OC)c1 (configuration not stated)	2.6µM	n	n	n	n
O=C(O)CN1C(=O)NC2(CCCc3ccccc32)C1=O (configuration not stated)	n	n	n	n	n
CC[N+]1(CC)CC2=Cc3c(ccc4ccccc34)C(C)C2C1 (configuration not stated)	2.3µM	n[7.34 µM]	n	n[7.34 µM]	1.5µM
CC(C)(C)OC(=O)N1CCC(c2c(C(=O)NC3CC3)cnn2-c2ccccc2)CC1	12µM	n[7.34 µM]	n	n[7.34 µM]	n
CCC(Sc1nnc(-c2ccc(F)cc2)c(-c2ccc(F)cc2)n1)C(=O)NC1CCCC1 (configuration not stated)	x	n	x	n	x
O=C(CCCn1c(=O)c2cccn2c2cccnc21)Nc1ccccc1Br	x	n	x	n	x
Cc1cc(Br)cc(C)c1NC(=O)c1cnc2ccccn2c1=O	x	n	x	n	x
O=S(=O)(NCCCCNS(=O)(=O)c1cccc2cccnc12)c1cccc2cccnc12	x	n	x	n	x
CC(=O)c1cc(Cl)ccc1OCC(=O)Nc1cccc(S(=O)(=O)N2CCCC2)c1	u	x	n	x	3.7µM
Cc1oc2c(CN3CCCC3)c(O)ccc2c(=O)c1Oc1ccccc1Br	1.65µM	n	n	n	n
CCCc1nc2oc3c(NCCCN(C)C)ncnc3c2c2c1CCCC2	9.3µM	n	n	n	13µM
Cc1cccc(Oc2nc(-c3ccncc3)nc3ccccc23)c1	1.7µM	n[7.34 µM]	n	n[7.34 µM]	1.5µM
CCNc1nc2c(c(=O)n(C)c(=O)n2C)n1Cc1ccc(Cl)cc1	n	n	n	n	u
Cc1csc(NC(=O)C(C)Oc2ccc(Cl)cc2C)n1 (configuration not stated)	13µM	x	n	x	u
Cn1c(N/N=C/c2cccs2)nc2c1c(=O)n(Cc1ccccc1)c(=O)n2C	n	n	n	n	u
c1cncc(OC2CCN(Cc3ccc4c(c3)CN(Cc3nc5ccccc5s3)CCO4)CC2)c1	x	n	x	n	x
COCC(=O)Nc1cc(C(=O)N2CCC(c3ccccc3)CC2)cc2nc(-c3ccccc3)n(C)c12	x	n	x	n	x
Cc1ccc(C)c(OCC(=O)N(C)CC(=O)Nc2ccc(Cl)c(C(F)(F)F)c2)c1	12µM	x	n	x	u
Clc1ccc(CSc2nc3ccncc3[nH]2)cc1	x	n	n	n	4.7µM
SMILES	Pf growth 48h	Vaccinia mCherry	AMA1 RON2 block	VACV Venus inh	Pf growth 96h
Cc1cc(C)n(-c2ccccc2[N+](=O)[O-])n1	n	n	n	n	n
O=C1N[C@H](Cc2ccccc2)COC(=O)[C@H](Cc2ccc(F)cc2)CC/C=C/C[C@@H]1CC(=O)N(CCO)Cc1ccccc1	x	28µM	n	u	x
Cc1ccc(-n2c(SCC(=O)Nc3cccc(S(=O)(=O)NC4=NCCCCC4)c3)nc3ccccc3c2=O)cc1	u	n	n	n	3.7µM
CCSc1ncc(Cl)c(C(=O)Nc2c(C(=O)Nc3ccccc3)oc3ccccc23)n1	x	n	x	n	x
COC(=O)C1=C(C)NC(=O)/C1=C\c1cc(C)n(-c2c(C)cccc2C)c1C	x	n	n	n	2.6µM
COc1ccc(OCC(=O)NC2CC(=O)N(c3ccc4c(c3)OCCO4)C2)cc1 (configuration not stated)	x	n	x	n	x
Cc1ccc(C(=O)CSC2=C(C#N)C(c3ccco3)C3=C(CCCC3=O)N2)cc1 (configuration not stated)	u	x	n	x	n
COc1ccccc1Nc1nc(N)nc(CSC(=S)N2CC(C)CC(C)C2)n1 (configuration not stated)	u	n	n[2.32 µM]	n	10µM
CN1Cc2c(N3CCOCC3)nc3sc(C#N)c(N)c3c2CC1(C)C	u	n	n	n	u
